Consider 24 compounds from PubChem BioAssay AID623866 (Sanford-Burnham Center for Chemical Genomics, 2012).

The list shows a part of the results. Values without a mark were called inactive. Active and inactive are the calls of the source. How the calls were made is not given here.

The assay addresses Tyrosine-protein phosphatase non-receptor type 5 (Homo sapiens) (UniProt P54829). Kind of assay: STEP phosphatase inhibitor hit confirmation, biochemical, fluorescence intensity, single concentration (AID 623866).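 Further: 0% = enzyme with substrate plus DMSO and 100% = substrate without enzyme.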 The following applies: recombinant STEP, OMFP fluorogenic substrate, at 20 µM, hits give high values.

Tyrosine-protein phosphatase non-receptor type 5 (Homo sapiens), sequence (P54829 whole entry, looked up): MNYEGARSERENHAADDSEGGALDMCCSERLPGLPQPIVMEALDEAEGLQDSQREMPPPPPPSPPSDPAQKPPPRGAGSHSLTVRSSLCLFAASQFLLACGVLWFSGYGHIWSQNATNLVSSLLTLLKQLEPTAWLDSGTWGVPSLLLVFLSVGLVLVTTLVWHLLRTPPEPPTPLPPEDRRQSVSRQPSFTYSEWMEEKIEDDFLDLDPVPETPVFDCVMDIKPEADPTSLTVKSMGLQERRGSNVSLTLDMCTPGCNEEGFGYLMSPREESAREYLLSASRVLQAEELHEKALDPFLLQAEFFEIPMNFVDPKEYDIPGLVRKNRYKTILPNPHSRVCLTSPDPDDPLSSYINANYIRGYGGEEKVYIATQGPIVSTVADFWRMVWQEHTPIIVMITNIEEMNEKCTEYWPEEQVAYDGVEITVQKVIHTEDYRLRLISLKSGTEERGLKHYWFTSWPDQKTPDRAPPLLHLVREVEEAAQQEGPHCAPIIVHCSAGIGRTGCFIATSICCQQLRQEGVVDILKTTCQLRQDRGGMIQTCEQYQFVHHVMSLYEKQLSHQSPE

With `N#Cc1ccc(C(=O)Nc2cccc3cccnc23)c(F)c1`, the inhibition (usually the drop in the measured response relative to a control, in per cent) was -3.4%.

As to `O=C(N/N=C/c1coc2ccccc2c1=O)c1cc2ccccc2o1`, the inhibition is 24.4% (active). With `Nc1c(Cl)cc(-c2csc(N3CCCC3c3nc4cc(Cl)c(Cl)cc4n3CCOCCO)n2)cc1Cl` (centres undefined) the figure was 20.3%; with `O=C(Nc1cccnc1)c1cc2cc(Br)ccc2oc1=O`, 8.13%. `COCc1c(C(=O)N/N=C/C2CC=CCC2)nnn1-c1nonc1N` (centres undefined): the inhibition was -1.89%. As for `COc1ccc2[nH]c(=O)c(-c3noc(-c4ccc(F)cc4)n3)cc2c1`, the inhibition is 8.96%. With `Cc1ccc(CNC(=O)CSc2nnc3c(n2)[nH]c2ccc(F)cc23)cc1` the figure was -0.633%. Next, `O=C(CSC(=S)N1CCCCC1)c1c(F)cccc1F`: -5.75%; `CCCS(=O)(=O)N1CCCC(C(=O)NCc2ccco2)C1` (centres undefined): 1.82%; `CCc1ccc(NC(=O)CS(=O)CC(=O)NCCCc2ccccc2)cc1` (centres undefined): -4.12%.

As to `Cc1c(CCC(=O)O)c(=O)oc2c(C)c(OCc3ccccc3Cl)ccc12`, the inhibition was 42.7% (active). Next, `C/C(=N\Nc1ccc(S(N)(=O)=O)cc1[N+](=O)[O-])c1cccs1`: 64.7% (active). Next, `Cc1ccc(-c2nnc(-c3ccc(NC(=O)c4cccs4)cc3)o2)cc1`: 10.7%. With `Cc1ccc(OCC(=O)Nc2ccc(-c3nc4ncccc4o3)cc2)cc1` the figure was 23.6%; with `Cc1cc(C(=O)N2CCN(c3ccccn3)CC2)c(C)o1`, 7.4%.

In the case of `Cc1ccccc1CC1(CO)CCCN(C(=O)c2cc(-c3ccccc3)no2)C1` (centres undefined), the inhibition is 0.313%. For the compound `Cc1ccc(S(=O)(=O)c2c[nH]c3ccc(Cl)cc3c2=O)cc1`, the inhibition was 23.8% (active). Next, `N#Cc1c(-c2cccs2)nc(SCC(=O)c2ccc(Br)cc2)[nH]c1=O`: 103% (active); `COCCN(C(=S)Nc1ccccc1OC)C1CCN(C(C)C)CC1`: 7.61%; `C/C=C/C(=O)Nc1ccc(N2CCN(c3ccc(C(F)(F)F)cn3)CC2)nc1`: 12.4%. Next, `O=C(COc1cccc(F)c1)Oc1ccc(C(=O)c2ccccc2)cc1`: 12.2%; `O=C(NN=Cc1ccccc1O)NN=Cc1ccccc1O`: 90.1% (active); `Cc1ccn2c(-c3csc(Nc4ccc(C(=O)O)cc4)n3)c(C)nc2c1`: -1.96%.

With `O=C(N/N=C/c1cccc(Br)c1)c1ccc(N2CCCC2=O)cc1`, the inhibition was 41.4% (active).
